According to PubChem BioAssay (Tox21):
Results filed as inconclusive are left out. Activity calls are given as the source filed them. Calls follow the shape of the dose curve; as a rule, active = well fitted curve in the direction sought with a large enough effect in the repeat runs; inconclusive = weak or mixed curves; inactive = no such curve, though single readings can be large; an effect the other way counts as inactive or inconclusive.

Assays:
[1] = A CellTox Green Cytotoxicity Assay to monitor cytotoxicity in HEK293 cells - 40 hour (AID 1224871); also: nearly all actives have a fitted effect of over 45% in size
How it was run: (§1)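 Seeding of HEK293 cells together with cytotoxicity dye preceded a 5 h incubation at 37 C/5% CO2. Test compounds in DMSO were then added and fluorescence monitored across 40 h.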

[2] = qHTS RealTime-Glo MT Cell Viability Assay in HEK293 cells - 16 hour (AID 1224872); also: top concentration of the series differs between compounds; nearly all actives have a fitted effect of over 50% in size
How it was run: (§2)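 Luminescence generated by NanoLuc from substrate produced by living HEK293 cells served as the viability signal. Each value reflects the reading at its stated time point during continuous 40 h compound exposure at 37 C.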

[3] = qHTS RealTime-Glo MT Cell Viability Assay in HepG2 cells - 8 hour (AID 1224873); also: nearly all actives have a fitted effect of over 55% in size
How it was run: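 Real-time viability: cells seeded at 600 per well together with NanoLuc and cell-permeant prosubstrate, compounds added after 5 h incubation. Luminescence tracked at 0, 8, 16, 24, 32 and 40 h of exposure.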

[4] = qHTS RealTime-Glo MT Cell Viability Assay in HEK293 cells - 40 hour (AID 1224874); conditions: RealTime-Glo luminescence; max response: active compounds read low; also: nearly all actives have a fitted effect of over 50% in size
How it was run: (§3)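 Tox21 screen in HEK293 using RealTime-Glo MT chemistry, with cells and reagent co-dispensed. Luminescence proportional to viable cell number was captured at intervals during 40 h compound exposure at 37 C.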

[5] = A CellTox Green Cytotoxicity Assay to monitor cytotoxicity in HEK293 cells - 24 hour (AID 1224875); also: series mostly up to about 77 µM; nearly all actives have a fitted effect of over 45% in size
How it was run: as §1

[6] = A CellTox Green Cytotoxicity Assay to monitor cytotoxicity in HepG2 cells - 16 hour (AID 1224876); also: nearly all actives have a fitted effect of over 45% in size
How it was run: (§4)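 Nonlytic assay: viable cells exclude the dye, so fluorescence scales with cell death. HepG2 at 600 cells/well, compounds added after 5 h, signal read across 40 h.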

[7] = qHTS RealTime-Glo MT Cell Viability Assay in HepG2 cells - 32 hour (AID 1224877); also: nearly all actives have a fitted effect of over 55% in size
How it was run: (§5)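 Tox21 10K library screened in qHTS format on HepG2 cells carrying RealTime-Glo reagents. Compounds were added after a 5 h preincubation, and the luminescent signal from continuous culture was measured repeatedly during 40 h treatment.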

[8] = A CellTox Green Cytotoxicity Assay to monitor cytotoxicity in HepG2 cells - 24 hour (AID 1224878); also: nearly all actives have a fitted effect of over 45% in size
How it was run: as §4

[9] = A CellTox Green Cytotoxicity Assay to monitor cytotoxicity in HepG2 cells - 40 hour (AID 1224879); also: nearly all actives have a fitted effect of over 40% in size
How it was run: as §4

[10] = qHTS RealTime-Glo MT Cell Viability Assay in HEK293 cells - 0 hour (AID 1224880)
How it was run: as §3

[11] = A CellTox Green Cytotoxicity Assay to monitor cytotoxicity in HepG2 cells - 0 hour (AID 1224882); also: nearly all actives have a fitted effect of over 35% in size
How it was run: as §4

[12] = A CellTox Green Cytotoxicity Assay to monitor cytotoxicity in HepG2 cells - 32 hour (AID 1224883); also: nearly all actives have a fitted effect of over 50% in size
How it was run: as §4

[13] = A CellTox Green Cytotoxicity Assay to monitor cytotoxicity in HEK293 cells - 8 hour (AID 1224884); also: nearly all actives have a fitted effect of over 35% in size
How it was run: as §1

[14] = qHTS RealTime-Glo MT Cell Viability Assay in HepG2 cells - 16 hour (AID 1224885); also: nearly all actives have a fitted effect of over 50% in size
How it was run: as §5

[15] = qHTS RealTime-Glo MT Cell Viability Assay in HEK293 cells - 24 hour (AID 1224886)
How it was run: as §2

[16] = qHTS RealTime-Glo MT Cell Viability Assay in HEK293 cells - 8 hour (AID 1224887)
How it was run: as §3

[17] = A CellTox Green Cytotoxicity Assay to monitor cytotoxicity in HEK293 cells - 16 hour (AID 1224888); also: nearly all actives have a fitted effect of over 35% in size
How it was run: as §1

[18] = qHTS RealTime-Glo MT Cell Viability Assay in HepG2 cells - 0 hour (AID 1224889); also: nearly all actives have a fitted effect of over 50% in size
How it was run: as §5

[19] = A CellTox Green Cytotoxicity Assay to monitor cytotoxicity in HepG2 cells - 8 hour (AID 1224890); also: nearly all actives have a fitted effect of over 45% in size
How it was run: as §4

[20] = A CellTox Green Cytotoxicity Assay to monitor cytotoxicity in HEK293 cells - 32 hour (AID 1224881); also: nearly all actives have a fitted effect of over 40% in size
How it was run: as §1
% is scaled to controls: 0 for no effect and ±100 for the full control effect.

CCOP(=S)(OCC)SCSc1ccc(Cl)cc1
inactive: Potency [1] | Potency [2] | Potency [3] | max response [4] -2.07% | Potency [5] | Potency [6] | Potency [7] | Potency [8] | Potency [9] | outcome [10] | outcome [11] | Potency [12] | Potency [13] | Potency [14] | Potency [15] | Potency [16] | Potency [17] | Potency [18] | Potency [19]

CC(=O)CCc1ccc2c(c1)OCO2
inactive: Potency [1] | Potency [2] | Potency [3] | max response [4] 0.514% | Potency [5] | Potency [6] | Potency [7] | Potency [8] | Potency [9] | Potency [20] | outcome [11] | Potency [12] | Potency [13] | Potency [14] | Potency [15] | Potency [16] | Potency [17] | Potency [18] | Potency [19]

CN(C)CCc1ccc(O)cc1
inactive: Potency [1] | Potency [2] | Potency [3] | max response [4] 11.4% | Potency [5] | Potency [6] | Potency [7] | Potency [8] | Potency [9] | outcome [11] | Potency [12] | Potency [13] | Potency [14] | Potency [16] | Potency [17] | Potency [18] | Potency [19]

CCN(CC)c1nc(C)cc(OP(=S)(OC)OC)n1
inactive: Potency [1] | Potency [2] | Potency [3] | max response [4] 2.28% | Potency [5] | Potency [6] | Potency [7] | Potency [8] | Potency [9] | Potency [20] | outcome [11] | Potency [12] | Potency [13] | Potency [14] | Potency [15] | Potency [16] | Potency [17] | Potency [18] | Potency [19]

O=C1OC(CCN2CCCCC2)OC1(c1ccccc1)c1ccccc1 (centres undefined)
inactive: Potency [1] | Potency [2] | Potency [3] | max response [4] 5.83% | Potency [5] | Potency [6] | Potency [7] | Potency [8] | outcome [10] | Potency [20] | outcome [11] | Potency [12] | Potency [13] | Potency [14] | Potency [15] | Potency [16] | Potency [17] | Potency [18] | Potency [19]

CC(C=O)Cc1ccc2c(c1)OCO2 (centres undefined)
inactive: Potency [1] | Potency [2] | Potency [3] | max response [4] 0.337% | Potency [5] | Potency [6] | Potency [7] | Potency [8] | Potency [9] | Potency [20] | outcome [11] | Potency [12] | Potency [13] | Potency [14] | Potency [15] | Potency [16] | Potency [17] | Potency [18] | Potency [19]

O=C1c2ccccc2C(=O)c2ccccc21
inactive: cytotoxicity increase [1] -0.882% [at 15.8 µM] | activity change, negative = cytotoxicity [2] 16.4% [at 15.8 µM] | viability change, negative = cytotoxic [3] 0.64% [at 15.8 µM] | max response [4] 18.9% | activity change [5] 6.87% [at 15.8 µM, active compounds read high] | cytotoxicity increase [6] 8.1% [at 15.8 µM] | activity change, negative = cytotoxic [7] 1.27% [at 15.8 µM] | cytotoxicity [8] 6.42% [at 15.8 µM] | cytotoxicity increase [9] 18.9% [at 15.8 µM] | cytotoxicity increase [20] 6.55% [at 15.8 µM] | cytotoxicity [11] 5.37% [at 15.8 µM] | cytotoxicity increase [12] 7.1% [at 15.8 µM] | cytotoxicity increase [13] 6.23% [at 15.8 µM] | activity change, negative = cytotoxic [14] 1.58% [at 15.8 µM] | activity change, negative = cytotoxicity [16] 16.6% [at 15.8 µM] | activity change [17] 5.38% [at 15.8 µM, active compounds read high] | activity change, negative = cytotoxicity [18] 6.06% [at 15.8 µM] | cytotoxicity increase [19] 19.4% [at 15.8 µM]

CNC(=O)Oc1c(C(C)(C)C)cc(C)cc1C(C)(C)C
inactive: Potency [1] | Potency [2] | Potency [3] | max response [4] -2.73% | Potency [5] | Potency [6] | Potency [7] | Potency [8] | Potency [9] | outcome [10] | outcome [11] | Potency [12] | Potency [13] | Potency [14] | Potency [15] | Potency [16] | Potency [17] | Potency [18] | Potency [19]

CC(Cl)(Cl)[N+](=O)[O-]
inactive: Potency [1] | Potency [2] | Potency [3] | max response [4] 2.41% | Potency [5] | Potency [6] | Potency [7] | Potency [8] | Potency [9] | Potency [20] | outcome [11] | Potency [12] | Potency [13] | Potency [14] | Potency [15] | Potency [16] | Potency [17] | Potency [18] | Potency [19]

COc1cc(OC)nc(NC(=O)NS(=O)(=O)c2ncccc2C(=O)N(C)C)n1
inactive: Potency [1] | Potency [2] | Potency [3] | max response [4] 7.6% | Potency [5] | Potency [6] | Potency [7] | Potency [8] | Potency [9] | outcome [10] | outcome [11] | Potency [12] | Potency [13] | Potency [14] | Potency [15] | Potency [16] | Potency [17] | Potency [18] | Potency [19]

O=[N+]([O-])c1ccc(CBr)cc1
inactive: Potency [1] | Potency [2] | Potency [3] | max response [4] 12.7% | Potency [5] | Potency [6] | Potency [7] | Potency [8] | Potency [9] | outcome [10] | outcome [11] | Potency [12] | Potency [13] | Potency [15] | Potency [16] | Potency [17] | Potency [18] | Potency [19]

O=CNC(N1CCN(C(NC=O)C(Cl)(Cl)Cl)CC1)C(Cl)(Cl)Cl (centres undefined)
inactive: Potency [1] | Potency [2] | Potency [3] | max response [4] -2.73% | Potency [5] | Potency [6] | Potency [7] | Potency [8] | Potency [9] | outcome [10] | outcome [11] | Potency [12] | Potency [13] | Potency [14] | Potency [16] | Potency [17] | Potency [18] | Potency [19]

CCOC(=O)C(c1c(O)c2ccccc2oc1=O)c1c(O)c2ccccc2oc1=O
inactive: Potency [1] | Potency [2] | Potency [3] | max response [4] 4.14% | Potency [5] | Potency [6] | Potency [7] | Potency [8] | Potency [9] | Potency [20] | outcome [11] | Potency [12] | Potency [13] | Potency [14] | Potency [15] | Potency [16] | Potency [17] | Potency [19]

CC(C)NCC(O)c1ccc(N)c(C#N)c1 (centres undefined)
inactive: Potency [1] | Potency [2] | Potency [3] | max response [4] 2.86% | Potency [5] | Potency [6] | Potency [7] | Potency [8] | Potency [9] | Potency [20] | outcome [11] | Potency [12] | Potency [13] | Potency [15] | Potency [16] | Potency [17] | Potency [18] | Potency [19]
